Bioassay records as filed in PubChem.
Shown are actives, neighbours in structure and some others; about 4.1% of the full set was active somewhere.
DAX1 inh-1 = DAX1 (NR0B1) inhibitors on StAR promoter, primary screen, cell-based, luminescence, SF-1 (NR5A1), full-length DAX-1. inhibition, % at 6.8 µM. HEK293T StAR-luciferase reporter, SF-1/DAX-1 repression relief. hit rate 1.1% among 370,000;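 active = inhibition above the mean over all tested compounds plus 3 SD, cut at about 3.6% in these data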;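 also: 0% = DAX-1 cells with DMSO and 100% = cells lacking DAX-1 with DMSO; higher inhibition means more luminescence from relief of DAX-1 repression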
ssDAF-12 act = S. stercoralis DAF-12 nuclear receptor activators, primary screen, cell-based, luminescence, HEK293, GRIP1 co-expression, lit1-tk-luc; Nuclear hormone receptor DAF-12 (Strongyloides stercoralis); HEK293 ssDAF-12/GRIP1 lit1-tk-luc reporter; % of 3 µM dafachronic acid response; activation, % at 6.8 µM; hit rate 1% among 370,000;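 active = activation above the mean over all tested compounds plus 3 SD, cut at about 0.9% in these data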;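 also: 0% = DMSO-only wells and 100% = 3 µM delta7-dafachronic acid wells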
DAX1 inh-2 = DAX1 (NR0B1) inhibitors, primary screen, cell-based, HEK293, Gal4-DAX1, luciferase luminescence; HEK293 Gal4-DAX1 luciferase reporter; hit rate 0.99% among 340,000; Nuclear receptor subfamily 0 group B member 1 (Homo sapiens), P51843; inhibition, % at 6.75 µM;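 active = inhibition above the mean over all tested compounds plus 3 SD, cut at about 4.2% in these data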;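 also: 0% = DAX1-transfected cells with DMSO and 100% = empty-vector control cells with DMSO; inhibition shows as a rise in luminescence from relieved DAX1 repression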
Target sequence (P51843 207-470 limits assumed): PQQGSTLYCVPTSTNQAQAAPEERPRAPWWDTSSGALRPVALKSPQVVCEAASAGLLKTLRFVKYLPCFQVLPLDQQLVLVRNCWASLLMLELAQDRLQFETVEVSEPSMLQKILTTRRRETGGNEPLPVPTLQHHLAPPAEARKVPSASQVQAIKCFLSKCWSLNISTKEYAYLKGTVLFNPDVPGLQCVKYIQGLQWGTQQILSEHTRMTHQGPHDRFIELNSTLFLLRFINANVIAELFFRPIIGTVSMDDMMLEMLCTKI
hgDAF12 agonist = H. glycines DAF-12 receptor agonists, primary screen, cell-based, luminescence, HEK293, GAL4 fusion, UAS-luciferase; HEK293 GAL4-hgDAF12 UAS-luciferase reporter, agonist luminescence; normalized to butyrate control; activation, % at 6.8 µM; hit rate 1.8% among 370,000;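 active = activation above a cutoff set at the mean of all screened compounds plus 3 SD, cut at about 10% in these data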;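 also: 0% = DMSO wells and 100% = sodium butyrate wells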
hcDAF-12 act = H. contortus DAF-12 nuclear receptor activators, primary screen, cell-based, luminescence, HEK293, lit1-tk-luc reporter; HEK293 hcDAF-12 lit1-tk-luc reporter; 0% DMSO, 100% Δ7-dafachronic acid; activation, % at 6.8 µM; hit rate 1.4% among 370,000;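 active = activation above the mean of all tested compounds plus 3 SD, cut at about 5.5% in these data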;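 also: 100% = response to 3 µM Δ7-dafachronic acid high control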
Starred values were filed as active, the others as inactive; . = not tested or not shown.

SMILES	DAX1 inh-1	ssDAF-12 act	DAX1 inh-2	hgDAF12 agonist	hcDAF-12 act
O=C(NCCCNC(=O)c1ccc(F)cc1)c1ccc(F)cc1	0	-1	0	0	0
Cc1ccc(S(=O)(=O)N2CCCCC2)cc1NC(=O)COC(=O)Cc1c(F)cccc1Cl	0	-2	-2	-1	6.1*
Cc1cc(C)cc(OCc2nnc(N)s2)c1	0	0	3	-2	-1
O=C(Nc1ccc(-c2nc3ncccc3o2)cc1)c1ccc(Br)o1	-1	-1	-3	-1	-2
CCSc1nnc(-c2ccc(OC)cc2)o1	1	-1	1	12*	1
CCC(CO)Nc1ncnc2c1cnn2-c1ccc(Cl)cc1 (stereo unspecified)	4.0*	-1	0	2	4
Fc1cccc(Cc2c(-c3ccccc3)nc3c4ccccc4ccn23)c1	1	1.4*	.	5	4
CNc1ccc2ncc(-c3ccccc3NC(C)=O)n2n1	-1	-1	.	-4	-1
Cc1ccc(NC(=O)CN2CCN(c3nc(-c4ccccc4)cs3)CC2)cc1C	0	-1	.	4	-3
CC(C)Oc1ccc(C(=O)Nc2ccc(N3CCCCC3)cc2)cc1	0	-1	0	1	2
COc1ccc2c(c1)N[C@@](CCNC=O)(c1[nH]c3ccccc3c1CCNC=O)C2=O	.	-1	.	-2	4
Cc1cccc(Nc2n[nH]c(=S)s2)c1C	0	-1	0	0	2
CSc1nccc(N/N=C/c2ccccc2)n1	0	0	5.1*	11*	2
O=C(NCCc1ccccc1)c1cnc2n(c1=O)CCS2	2	1.3*	2	8	2
CC(=O)NC(Cc1cccc(F)c1)C(=O)NC1CCN(C(=O)c2cccc(C)c2)CC1 (stereo unspecified)	0	-1	5.4*	-3	0
CCOC(=O)C1=CCN(S(C)(=O)=O)C1c1ccc(Cl)cc1 (stereo unspecified)	-1	-1	.	0	0
COc1ccc(NC(=O)c2ccccc2O)c(OC)c1	3	1	3	9	5.8*
COc1ccc(NC(=O)C2=CC=CN3CCS(=O)(=O)N=C23)c(OC)c1	0	-1	1	1	-1
Cc1ccc(/C=N/Nc2nc(Cl)c(Cl)cc2Cl)s1	1	0.9*	4.3*	5	5
Cc1ccc(-c2cc(C(=O)NC3CCCC3)no2)cc1	3	0	1	13*	2
O=C(Nc1nc2ncccn2c1-c1ccccc1)C1CC1	0	-1	.	-1	3
CCC(=O)N1N=C(c2ccc(NS(C)(=O)=O)cc2)CC1c1ccc(N(C)C)cc1 (stereo unspecified)	0	-1	-1	13*	1
COC(=O)c1ccc(NC(=O)Nc2ccccc2F)cc1	3	0	0	12*	5
CN(C)S(=O)(=O)c1cccc(NC(=O)COC(=O)c2cc3ccccc3oc2=O)c1	3	1	5.3*	13*	4
O=C(C[C@H]1C[C@H](C(=O)N2CCOCC2)[C@@]2(CCC3CCCC3)c3[nH]c4cc(-c5ccco5)ccc4c3CCN2C1=O)NCCN1CCOCC1	3.7*	-1	0	-6	-2
SMILES	DAX1 inh-1	ssDAF-12 act	DAX1 inh-2	hgDAF12 agonist	hcDAF-12 act
Cc1ccc(C(=O)Nc2cc3c(oc2=O)CCCC3=O)cc1	2	0	3	11*	4
CCc1c(-c2ccccc2F)ncn1CCc1ccccc1OC	-1	-2	.	1	-3
c1ccc(CCN=C2CCCc3c2[nH]c2ccccc32)cc1	0	1	0	2	2
Cc1cc(/C=N/NC(=O)c2cccc(F)c2)c(C)n1-c1ccccc1	2	0	4.5*	11*	2
COc1ccc(-n2c(SCC(=O)NCC3CCCO3)nnc2-c2ccncc2)cc1 (stereo unspecified)	0	-2	.	8	-1
CCOC(=O)[C@]12CCCC3=C1N(CCC3)C(=O)[C@@H](CC(=O)NCCCN1CCCC1=O)C2	0	-1	.	1	1
CC(C)OC(=O)N(C)C[C@H]1OCc2cn(nn2)CCCC(=O)N([C@@H](C)CO)C[C@@H]1C	0	-1	.	-1	0
O=C(CSCc1ccc(Br)cc1)N=Nc1c(O)[nH]c2ccccc12	0	-1	1	0	1
Cc1nnsc1-c1c(C(=O)N2CCOCC2)c(C)nn1-c1ccc(Cl)cc1	0	-2	4.8*	-1	0
O=C(COc1cccc(Cl)c1Cl)Nc1ccc2c(c1)CCC2	-1	-1	-1	-1	0
O=C(Nc1ccncc1)Nc1cccc(Cl)c1Cl	-2	-1	-1	0	-3
CCOC(=O)Cc1nc2ccccc2[nH]1	0	-1	0	-3	0
NC(=O)C1CCCN(C(=S)NCc2ccc3c(c2)OCO3)C1 (stereo unspecified)	0	-1	0	1	-1
Fc1ccc(-c2nc3ccc(Br)cn3c2Cc2cccc(Cl)c2)cc1	1	-1	.	3	0
O=S(=O)(NCC(c1ccco1)N1CCc2ccccc2C1)c1ccc(Br)cc1 (stereo unspecified)	3.7*	-1	0	2	-1
N#C/C(=C\c1c(Cl)cccc1Cl)c1nc2ccccc2[nH]1	0	0	-1	0	3
O=c1cc(-c2ccccc2)[nH]n1-c1nc2ccccc2s1	1	0	1	3	4
C/C(=N\N1C(=O)c2ccccc2NC1c1ccccc1)c1ccccc1O (stereo unspecified)	3.8*	-1	2	9	3
CN(C)/C=N/c1sc2c(c1C#N)CCCC2	1	-1	1	8	1
O=C(O)c1ccc(-c2noc(-c3ccc(F)cc3)n2)cc1	2	0	0	13*	5.7*
Cc1cc2cc(CNC(=O)c3ccc(C)c([N+](=O)[O-])c3)ccc2[nH]1	-1	-1	0	-2	-3
NC(=NC(=O)/C=C/c1ccccc1Br)N(CC#Cc1ccccc1)CC#Cc1ccccc1	.	-1	.	-1	-2
